Assay results published in PubChem BioAssay (NCI).
Values joined by “and” are separate entries in the source; they are usually repeats but may differ in a detail not shown here. Equal entries are not always repeated. Compounds without any hit were thinned out: in the full panel of roughly 83,000, 20% have a hit.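 Cells were grown in 96-well plates and exposed to the test compound at a single concentration for 48 hours; results are reported as percent growth, with values below 10 considered active.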 Active and inactive are the calls of the source.

Experiments:
Assay in all cases: NCI-60 one-dose screen, 48 h (100 = growth as untreated, 0 = no growth, -100 = all killed)
Details in all cases: 10 µM unless noted
SR leukemia = system: SR leukemia
RPMI-8226 leukemia = system: RPMI-8226 leukemia
OVCAR-5 ovarian = system: OVCAR-5 ovarian
OVCAR-4 ovarian = system: OVCAR-4 ovarian
SK-OV-3 ovarian = system: SK-OV-3 ovarian
IGROV1 ovarian = system: IGROV1 ovarian
OVCAR-3 ovarian = system: OVCAR-3 ovarian
HS 578T breast = system: HS 578T breast
NCI/ADR-RES ovarian = system: NCI/ADR-RES ovarian
OVCAR-8 ovarian = system: OVCAR-8 ovarian

Row | SMILES | growth (SR leukemia) | growth (RPMI-8226 leukemia) | growth (OVCAR-5 ovarian) | growth (OVCAR-4 ovarian) | growth (SK-OV-3 ovarian) | growth (IGROV1 ovarian) | growth (OVCAR-3 ovarian) | growth (HS 578T breast) | growth (NCI/ADR-RES ovarian) | growth (OVCAR-8 ovarian)
1 | Cc1ccc(/C=C2\COc3ccc(O)c(O)c3C2=O)cc1 | 18% (inactive) | -12.6% (active) | -22.1% (active) | 15.7% (inactive) | 50% (inactive) | -37.4% (active) | -21.3% (active) | 20.5% (inactive) | 3.13% (active) | 
2 | COc1cc2c(cc1OCCCOC1=C=C=C(c3ccc4c(c3)c3cc(-c5ccc(OCCCOc6cc7c(cc6OC)C(=O)N6CCC[C@H]6C=N7)cc5)ccc3n4S(=O)(=O)c3ccc(C)cc3)C=C1)N=C[C@@H]1CCCN1C2=O | -74% (active) | 17.9% (inactive) | 113% (inactive) | 58.2% (inactive) | 93.7% (inactive) | 14% (inactive) | 0.652% (active) | 2.22% (active) | 94% (inactive) | 
3 | OCCN1CCN(CC/C=C2\c3ccccc3Sc3ccc(Cl)cc32)CC1 |  | -35.8% (active) and -38.4% (active) | 41.8% (inactive) and 63.4% (inactive) | 71.9% (inactive) and 128% (inactive) | 77.8% (inactive) and 77.2% (inactive) | 26.3% (inactive) | 42.4% (inactive) and 37.7% (inactive) | 1.43% (active) and 32.3% (inactive) | 58.2% (inactive) and 76.6% (inactive) | 79.4% (inactive) and 86.4% (inactive)
4 | C[C@]12CCc3c(ccc4cc(O)ccc34)[C@@H]1C[C@H](O)[C@@H]2O | 110% (inactive) | 97.1% (inactive) | 104% (inactive) |  | 106% (inactive) | 103% (inactive) | 96.7% (inactive) | 84.9% (inactive) | 96% (inactive) | 
5 | O=C(CCCOc1ccc(Br)cc1)Nc1ncc(Cc2ccc(F)cc2)s1 | 22.6% (inactive) | 77.6% (inactive) | 79.4% (inactive) | 68.7% (inactive) | 81.7% (inactive) | 78.5% (inactive) | 81% (inactive) | 74.3% (inactive) | 73.6% (inactive) | 
6 | O=C([C@H]1C[C@H]1c1ccc(S(F)(F)(F)(F)F)cc1)N1CCN(c2cc(Cl)ccc2C(F)(F)F)CC1 | 88.1% (inactive) | 75.8% (inactive) | 95.3% (inactive) | 90.7% (inactive) | 79.1% (inactive) | 73.3% (inactive) | 100% (inactive) | 91.4% (inactive) | 95.5% (inactive) | 
7 | CS(=O)(=O)Nc1cc(-c2ccc3ncnc(Nc4ccc(F)c(Cl)c4)c3c2)cnc1Cl | 0.546% (active) | -24% (active) | 15.3% (inactive) | 17.6% (inactive) | -19.6% (active) | -14.1% (active) | -22.6% (active) | -11.5% (active) | 34.2% (inactive) | 
8 | CCCCCCCCCCCCCCCCCCOc1cccc(CC(=O)OCC[N+](CC)(CC)CC)c1 | 53% (inactive) | 35.4% (inactive) | 71.3% (inactive) | 27.6% (inactive) | 103% (inactive) | 37.1% (inactive) | 77.7% (inactive) | 60.8% (inactive) | 103% (inactive) | 
9 | O=C(N=Nc1c(O)[nH]c2ccccc12)Nc1ccc(Br)cc1 | 76.7% (inactive) | 66.9% (inactive) | 81.4% (inactive) | 102% (inactive) | 97% (inactive) | 85.2% (inactive) | 97.4% (inactive) | 87.4% (inactive) | 97.2% (inactive) | 
10 | NS(=O)(=O)OCC1OC(n2cnc3cncnc32)C(O)C1O (centres undefined) | 2.84% [0.1 µM] (active) and 3.32% [0.1 µM] (active) | 25.1% [0.1 µM] (inactive) | 24.4% [0.1 µM] (inactive) and 6.91% [0.1 µM] (active) | 14.6% [0.1 µM] (inactive) and 11.4% [0.1 µM] (inactive) | 18.5% [0.1 µM] (inactive) and 21.6% [0.1 µM] (inactive) | 18% [0.1 µM] (inactive) and 48.5% [0.1 µM] (inactive) | 38.6% [0.1 µM] (inactive) and 28.1% [0.1 µM] (inactive) | 55.8% [0.1 µM] (inactive) | -5.79% [0.1 µM] (active) and 4.02% [0.1 µM] (active) | 
